# Laboratory results published in PubChem BioAssay AID2314 (National Center for Advancing Translational Sciences (NCATS), 2010).
# About 37,000 (12%) of roughly 300,000 compounds were called active. Cut-off read from the data, not from the text of the source: active = max response mostly above about 13% (no sharp cut-off); inactive = mostly below about 14%. What follows is part of a selection rich in actives, with near analogues and random picks from the rest.
# Test: Cycloheximide Counterscreen for Small Molecule Inhibitors of Shiga Toxin; note: read at 38.3 µM for the half of the compounds with a filed dose; 0% is about no effect
# Conditions: cell reporter, cycloheximide protein synthesis inhibition counterscreen; stronger effect = higher value
row,Structure (SMILES),max response
1,Cc1cc(C)cc(N(CC(=O)NC2CCCC2)C(=O)CCC(=O)Nc2cc(C)on2)c1,-3.66% (inactive)
2,COc1cccc2cc(-c3cc(=O)oc4cc(C)c(O)cc34)oc12,8.46% (inactive)
3,CCCc1ccc(C(=O)[C@@H]2[C@@H](C(C)=O)N3c4ccc(F)cc4C=C[C@@H]3[C@@]23C(=O)Nc2ccccc23)cc1,-1.55% (inactive)
4,CCOC(=O)C1CCCN(C(=O)COc2ccc(N(C)S(=O)(=O)c3ccc(C)cc3)cc2)C1 (configuration not stated),-3.78% (inactive)
5,COc1cccc(Oc2ccc(N)cc2)c1,19.4% (active)
6,CN(C)C(=O)c1ccc(NC(=O)c2ccccc2-c2ccccc2)cc1,-3.02% (inactive)
7,Cc1ccc(NC(=O)c2nc[nH]c2C(=O)N[C@@H](CCCCNC(=O)OC(C)(C)C)C(=O)OC(C)(C)C)cc1,-3.36% (inactive)
8,CC(C)=N/N=C1/NC(=O)C(Cc2ccccc2)S1 (configuration not stated),-3.98% (inactive)
9,Cc1ccc(C2CC2C(=O)NN)cc1 (configuration not stated),4.7% (inactive)
10,CS(=O)(=O)N1CCc2cc(C(=O)Nc3ccccc3)ccc21,-1.85% (inactive)
11,Cc1cc(/C=C2\SC(=O)N(C)C2=O)c(C)n1-c1cccc(C(=O)O)c1,10.2% (inactive)
12,c1ccc(-c2nnc(SCc3nc4ccccc4[nH]3)o2)cc1,10.9% (inactive)
13,O=C(NCCCn1ccnc1)Nc1ccc(Cl)cc1Cl,-6.88% (inactive)
14,Cc1ccc(S(=O)(=O)NCC(=O)N2CCOCCOCCOCCOCC2)cc1,-3.49% (inactive)
15,COc1cc(OC)c(C(=O)NCc2ccc3c(c2)OCO3)cc1OC,-1.06% (inactive)
16,COc1ccc(C(=O)CC(=O)C(=O)Nc2cc([N+](=O)[O-])ccc2OC)cc1,-2.37% (inactive)
17,Cc1cccc(-n2c(SCC(=O)Nc3cccc(S(=O)(=O)NC4=NCCCCC4)c3)nc3ccccc3c2=O)c1C,-4.44% (inactive)
18,O=c1c2cc([N+](=O)[O-])ccc2nc2n1CCC2,-3.29% (inactive)
19,Cc1ccc(C(=O)N/C(=C/C=C/c2ccccc2)C(=O)NCc2ccco2)cc1,13.9% (active)
20,Cc1ccc2cccc(OCCCOc3ccccc3CO)c2n1,13.2% (active)
21,c1csc(-c2nnc(COc3ncnc4sccc34)o2)c1,-1.52% (inactive)
22,COc1ccccc1C(=O)NNC(=O)CCN1C(=O)/C(=C\c2ccccc2)SC1=S,-3.61% (inactive)
23,Nc1ccccc1SC(C[N+](=O)[O-])c1ccccc1 (configuration not stated),58.7% (active)

row,Structure (SMILES),max response
1,COc1ccc(OCCCON2C(=O)c3ccccc3C2=O)cc1,-3.07% (inactive)
2,O=C(CNC(=O)c1ccccc1)NCC(=O)OCC(=O)c1ccccc1,-5.87% (inactive)
3,CC1CCN(c2c(NCc3ccc(C(=O)NCc4ccccc4)cc3)c(=O)c2=O)CC1,3.3% (inactive)
4,COc1ccc(-c2nc3ccccc3c(=O)n2CCc2ccc(O)cc2)cc1,17.7% (inactive)
5,CC(NC(=O)CCC(=O)N1CCN(S(=O)(=O)c2ccc(Cl)cc2)CC1)c1ccccc1 (configuration not stated),4.89% (inactive)
6,CCc1ccc(N(C(=O)c2csnn2)C(C(=O)NC2CCCCC2)c2cccnc2)cc1 (configuration not stated),6.38% (inactive)
7,O=C(c1ccco1)N1CCN(C(=O)C2c3ccccc3Oc3ccccc32)CC1,12.3% (active)
8,CN(C)S(=O)(=O)c1ccc(N2CCCC2)c(C(=O)Nc2cccc(F)c2)c1,-3.38% (inactive)
9,CC(C(=O)Nc1ccc(O)c(C(=O)O)c1)N1C(=O)/C(=C/c2cccs2)SC1=S (configuration not stated),-1.39% (inactive)
10,Nc1ccc(SCCN2C(=O)c3ccccc3C2=O)cc1,30.6% (active)
11,COc1ccc(N2CCN(C(=O)c3ccc(N4CCCCS4(=O)=O)cc3)CC2)cc1,-2.57% (inactive)
12,S=C(NCc1ccco1)NCc1ccccc1Cl,-2.41% (inactive)
13,Cc1cccc(C)c1Nc1nnc(SCC(=O)Nc2sccc2C#N)s1,-1.09% (inactive)
14,CN(c1ccccc1)c1ccc([N+](=O)[O-])c2nonc12,12% (active)
15,O=C(NCCCN1CCOCC1)c1cc(-c2cccc(O)c2)on1,2.22% (inactive)
16,O=C(Cc1ccc(Br)cc1)NCCN1CCOCC1,-13% (inactive)
17,COc1ccc(N(CC(=O)N2CCCCCC2)S(=O)(=O)c2ccccc2)cc1,4.89% (inactive)
18,COc1ccccc1Cc1nc(-c2ccc(C)cc2)no1,35.3% (active)
19,Cc1ccc(NC(=S)N(CCN2CCCCC2)Cc2ccco2)cc1C,6.6% (inactive)
20,O=C(O)c1[nH]c2ccccc2c1C(c1cccc(O)c1)c1c(C(=O)O)[nH]c2ccccc12,-0.808% (inactive)
21,CN(C)c1ccc(/C=C2\NC(=S)N(Cc3ccccc3)C2=O)cc1,16.3% (active)
22,O=C(Nc1ccccc1-c1ccccc1)c1cccs1,5.16% (inactive)
23,Cc1ccc(F)cc1NC(=O)c1cccc(N(C)C)c1,28.9% (active)

row,Structure (SMILES),max response
1,Cn1ncc(N2CCN(S(=O)(=O)c3ccc(Br)cc3)CC2)c(Cl)c1=O,-6.65% (inactive)
2,CCOc1ccc(C(CCc2ccccc2)NC(=O)c2ccc(OC)c(OC)c2)cc1OCC (configuration not stated),7.29% (inactive)
3,O=C(CCc1ccccc1)Nc1ccnn1C1CCN(Cc2ccc(OCCO)cc2)CC1,-1.22% (inactive)
4,O=C(CCC1CCCN(C(=O)Cc2ccc(F)cc2)C1)N1CCN(c2ccccn2)CC1 (configuration not stated),-1.12% (inactive)
5,COc1ccc2[nH]c(=O)c(-c3noc(-c4ccc(F)cc4)n3)cc2c1,41% (active)
6,COc1ccccc1N1CCN(C(=O)c2ccc(Cl)c(S(=O)(=O)N3CCCC3)c2)CC1,1.2% (inactive)
7,S=C(NCCc1ccccc1)N1CCn2cccc2C1c1ccncc1 (configuration not stated),6.15% (inactive)
8,NC(=O)Cc1ccc2c(c1)[nH]c1ccccc12,4.3% (inactive)
9,CCC(=O)Nc1ccc(C(=O)N2CCN(C(=O)c3ccco3)CC2)cc1,-1.69% (inactive)
10,Cc1ccc(NC(=S)N/N=C2/CCCc3c(C)cc(C)cc32)cc1,-1.84% (inactive)
11,C=CCNC(=O)c1ccccc1SCc1c(C)noc1C,-1.93% (inactive)
12,CN(C)c1ccc(-c2nnc(-c3cccnc3)o2)cc1,56.2% (active)
13,Cc1ccc(S(=O)(=O)N(CC(=O)N2CCc3ccccc3C2)c2cccc(Cl)c2)cc1,-3.56% (inactive)
14,Cc1ccc2sc(NNC(=O)c3ccc4c(c3)OCCO4)nc2c1C,5.17% (inactive)
15,CCN1N=C(c2ccccc2)CCC1=O,-2.27% (inactive)
16,Cn1nccc1C(=O)NC1CCCc2c1cnn2-c1ccc(F)cc1F (configuration not stated),-0.526% (inactive)
17,CCOc1cc2[nH]c(=O)n(Cc3ccc(C(=O)NCCCN4CCCC4=O)cc3)c(=O)c2cc1OCC,3.4% (inactive)
18,COc1ccc(C(=O)Nc2sc(C)c(C)c2CN2CCOCC2)cc1,80% (active)
19,COc1ccc(C(=O)ON=C2c3ccccc3-c3ccccc32)cc1OC,-2.66% (inactive)
20,CCOC(=O)c1c(CN(C)C)n(-c2ccccc2)c2cc(Br)c(O)cc12,-1.63% (inactive)
21,COc1ccc2c(c1)N(C)/C(=C1/SC(=S)N(NC(C)=O)C1=O)S2,5.97% (inactive)
22,Cc1ccc(S(=O)(=O)N2CCN(C(=O)CSc3cc(C)ccc3C)CC2)c(C)c1,12.6% (inactive)
23,CC(NCc1cccs1)C(=O)Nc1cc(Cl)cc(Cl)c1 (configuration not stated),-2.66% (inactive)

row,Structure (SMILES),max response
1,CC(C)C(=O)Nc1nnc(SCC(=O)N2C(C)CCCC2C)s1 (configuration not stated),1.12% (inactive)
2,COc1ccc2c(c1OC)C(=O)OC2Nc1nc(-c2ccccc2)cs1 (configuration not stated),38.5% (active)
3,O=C(C1CCCO1)N1CCN(C(=S)NC2CC2)CC1 (configuration not stated),-1.72% (inactive)
4,N=c1c2c3c(sc2nc2n1CCCCC2)CCCC3,15% (inactive)
5,COc1cc(NC(=O)CCNC(=O)Cn2ccc3ccccc3c2=O)cc(OC)c1OC,-5.95% (inactive)
6,COc1ccc(C(=O)NC2CC2)cc1OC1CCN(Cc2cnn(C)c2)CC1,-0.356% (inactive)
7,Cc1cc2cc(CNC(=O)c3ccc(S(=O)(=O)N4CCOCC4)cc3)ccc2[nH]1,-2.1% (inactive)
8,COc1ccc(-c2csc(NC(=O)COC(=O)c3ccc(Br)o3)n2)cc1,33.7% (active)
9,COc1ccc(C(=O)COC(=O)COc2ccc(C)c(C)c2)cc1,-1.99% (inactive)
10,CCO[C@H]1OC(C(=O)NCc2ccccc2)=C[C@@H](c2coc3ccccc3c2=O)[C@@H]1CCCO,-1.05% (inactive)
11,Cc1ccc(-c2nc3ccccc3[nH]c2=O)cc1,24.9% (active)
12,N#CCC(=O)NC1CCC(CC2CCC(NC(=O)CC#N)CC2)CC1 (configuration not stated),-6.39% (inactive)
13,Cn1nc(-c2ccccc2)c(-c2nc(-c3ccc(Cl)cc3)no2)c1Cl,7.15% (inactive)
14,CCOC(=O)CN1C(=O)C(=O)c2cc(C)ccc21,-1.86% (inactive)
15,O=C(c1c(Cl)cccc1Cl)N1CCN(c2cccc3[nH]ccc23)CC1,-4.42% (inactive)
16,CCn1c(COc2ccccc2)nnc1SCC(=O)Nc1ccc2c(c1)OCCO2,8.26% (inactive)
17,C=CCC1(CC=C)CCCN1C(=O)c1cc(COc2ccc(-n3cncn3)cc2)on1,7.87% (inactive)
18,CSCC(=O)N1CCCC(C(=O)c2cc(F)ccc2F)C1 (configuration not stated),5.48% (inactive)
19,COc1cc(C2OC(c3cc(OC)c(OC)c(OC)c3)C(C)C2C)cc(OC)c1OC (configuration not stated),8.36% (inactive)
20,CCN(CC)S(=O)(=O)c1ccc(N2CCOCC2)c(NC(=O)C2COc3ccccc3O2)c1 (configuration not stated),4.39% (inactive)
21,Cc1ccc(S(=O)(=O)Cc2cc(-c3ccc(Cl)cc3)no2)cc1,0.779% (inactive)
22,CSc1nc(-c2ccco2)nn1C(=O)c1ccccc1Cl,1.46% (inactive)
23,CC(C)c1nc2sc3c(c2c(=O)n1N)CC(C)(C)OC3,11.6% (inactive)
